Compound activity as filed in PubChem.
Shown are actives, neighbours in structure and some others; about 21% of the full set was active somewhere.
NS1 function inh: blocks influenza NS1 protein function. Potency, µM (series often up to 46.1 µM), for the others: at the top dose activity, positive = more growth. actives 0.4% (n = 270,000). AID 2326; note: potency is the fitted concentration of half-maximal effect; actives are rising curves; nearly all actives have a fitted effect of over 50% in size
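Compounds were scored for reversing the slow growth caused by influenza A NS1 in S. cerevisiae, measured by optical density at 600 nm. Assay medium contained 2% galactose at pH 6.0; NS1-free yeast of the same strain were the positive control.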
Cycloheximide cs: counter-screen hit for Shiga toxin inhibitors, cycloheximide; cell reporter, cycloheximide protein synthesis inhibition counterscreen; max response, %; actives 12% (n = 300,000); AID 2314; in the data active = max response mostly above about 13%, no sharp cut-off; inactive = mostly below about 14%; note: read at 38.3 µM for the half of the compounds with a filed dose; 0% is about no effect
Pf growth 96h: inhibits malaria parasite growth, 96 h; Potency, µM (doses to about 28.7 µM), inactives show at the highest dose activity change, negative = inhibition, actives largely listed as inhibitors; P. falciparum luciferase reporter growth, 96 h; AID 504834; actives 6.9% (n = 320,000); active = well fitted inhibition curve with a large enough effect; inconclusive = small, poorly fitted or top-dose-only effect, or another doubt; inactive = no such curve, though single readings can be large or run the other way; note: potency is the fitted concentration of half-maximal effect; % is set by controls: 0 for no effect and ±100 for the full control effect
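Delayed-death screen, second-generation endpoint: infected erythrocytes, 2% hematocrit, 0.05% parasitemia final; 96 hours at 37 C, 5% CO2; luciferase detection reagent; luminescence decrease equals reduced growth.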
SARS PLP yeast: blocks SARS-CoV papain-like protease in a yeast assay | S. cerevisiae expressing SARS-CoV PLpro, growth rescue | Potency, µM (doses to about 32.9 µM), for the others: at the highest dose activity, positive = growth rescue, most hits filed as activators | actives 0.19% (n = 330,000); note: potency is the fitted concentration of half-maximal effect; 0% is about no effect; nearly all actives have a fitted effect of over 55% in size
Pf growth 48h: inhibits P. falciparum growth in the first generation, 48 h | P. falciparum luciferase growth in erythrocytes, 48 h | Potency, µM (doses to about 28.7 µM), for the others: at the top dose activity change, negative = inhibition, usual class: inhibitors | actives 5.9% (n = 310,000); active = well fitted inhibition curve with a large enough effect; inconclusive = small, poorly fitted or top-dose-only effect, or another doubt; inactive = no such curve, though single readings can be large or run the other way; note: potency is the fitted concentration of half-maximal effect; % is set by controls: 0 for no effect and ±100 for the full control effect
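Read-out is firefly luciferase luminescence from an integrated reporter in P. falciparum, so falling signal marks reduced parasite growth. Infected erythrocytes were at 2% hematocrit and 0.1% parasitemia (final) in Albumax-supplemented RPMI 1640.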
Shiga inhibitor: inhibitors of Shiga toxin in Vero cells. Vero cells, Shiga toxin protein synthesis inhibition reporter. inhibition, % at 38.7 µM. actives 9.2% (n = 290,000); in the data active = inhibition mostly above about 28%, no sharp cut-off; inactive = mostly below about 43%; note: 0% is about no effect
Starred values were filed as active, the others as inactive; [ ] = dose if it differs, or a comment. Unless noted, calls come from the whole dose curve.

How did O=C(CSc1ncccc1-c1nc2ccccc2[nH]1)NC1CC1 do in these assays?
NS1 function inh: 3%; Cycloheximide cs: 10; Pf growth 96h: 8%; SARS PLP yeast: 6%; Pf growth 48h: 4%; Shiga inhibitor: 15

Results for CSc1nsc(SCC(=O)Nc2ccccc2)n1 ?
NS1 function inh: -9%; Cycloheximide cs: 40*; Pf growth 96h: 24%; SARS PLP yeast: -27%; Pf growth 48h: 46%; Shiga inhibitor: 34

How did CCOc1ccc2nc(NC(=O)C3CCN(C(=O)c4ccco4)CC3)sc2c1 do in these assays?
NS1 function inh: 8%; Cycloheximide cs: 27*; Pf growth 96h: 73%; SARS PLP yeast: -4%; Pf growth 48h: -13%; Shiga inhibitor: 74*

Results for Cc1nn(-c2ccccc2)c2c1C(O)n1c(nc3ccccc31)S2 (stereo not drawn) ?
NS1 function inh: 3%; Cycloheximide cs: 4; Pf growth 96h: -15%; SARS PLP yeast: -10%; Pf growth 48h: 1.7µM*; Shiga inhibitor: 10

How did Cc1ccc(S(=O)(=O)NC(CC(C)C)C(=O)Nc2ccncc2)cc1 (stereo not drawn) do in these assays?
Pf growth 96h: 5.9µM*; SARS PLP yeast: -12%; Pf growth 48h: 5.2µM*

How did CCN(CC)CCCCCC(=O)Nc1ccccc1C(=O)Nc1ccccc1 do in these assays?
NS1 function inh: -1%; Cycloheximide cs: 0; Pf growth 96h: 10µM*; SARS PLP yeast: 1%; Pf growth 48h: 10%; Shiga inhibitor: -4

What do the screens show for `Cn1ncc2c(Nc3ccc(Cl)c(Cl)c3)ncnc21`?
NS1 function inh: -29%; Cycloheximide cs: 36*; Pf growth 96h: 4%; SARS PLP yeast: 5%; Pf growth 48h: 13%; Shiga inhibitor: 35

How did CC1CC(=O)N(c2ccc(N(C)Cc3ccccc3)c([N+](=O)[O-])c2)C1=O (stereo not drawn) do in these assays?
Cycloheximide cs: 18*; Pf growth 96h: 29%; SARS PLP yeast: 0%; Pf growth 48h: 35%; Shiga inhibitor: 54*

Results for Cc1occc1-c1nnc(SCC(=O)N2CCCCC2)o1 ?
Cycloheximide cs: 5; Pf growth 96h: -20%[5.75 µM]; SARS PLP yeast: 0%; Pf growth 48h: 10%; Shiga inhibitor: 41

What do the screens show for `CC(OC(=O)c1ccc2ncsc2c1)C(=O)N(C)C1CCCCC1` (stereo not drawn)?
Pf growth 96h: 5%; SARS PLP yeast: 0%; Pf growth 48h: 6%

How did Cc1ccc2nc(-c3ccc(NC(=O)COC(=O)c4ccco4)cc3)sc2c1 do in these assays?
NS1 function inh: 7%; Cycloheximide cs: 46*; Pf growth 96h: inactive; SARS PLP yeast: inconclusive; Pf growth 48h: 246%; Shiga inhibitor: 80*

What do the screens show for `O=C(CCC1COc2ccccc2O1)Nc1ccc(Cl)cn1` (stereo not drawn)?
NS1 function inh: -11%; Cycloheximide cs: 14*; Pf growth 96h: 8%; SARS PLP yeast: -14%; Pf growth 48h: 15%; Shiga inhibitor: 31*

What do the screens show for `Cc1ccccc1OCC(=O)NNC(=O)c1cc(S(=O)(=O)N2CCOCC2)ccc1N1CCCC1`?
Pf growth 96h: 19%; SARS PLP yeast: 2%; Pf growth 48h: inconclusive

What do the screens show for `CNC(=S)N/N=C/c1ccc2c(c1)OCCO2`?
NS1 function inh: inconclusive; Cycloheximide cs: 36*; Pf growth 96h: 58%; SARS PLP yeast: 2%; Pf growth 48h: 47%; Shiga inhibitor: 73*

Results for Cc1ccc(-c2cnc(N)n2C)cc1C ?
NS1 function inh: -5%; Cycloheximide cs: 30*; Pf growth 96h: 4.7µM*; SARS PLP yeast: -8%; Pf growth 48h: inconclusive; Shiga inhibitor: 32

Results for COc1cccc2c1OCC(CN1CCN(CCC(C)C)C(CCO)C1)=C2 (stereo not drawn) ?
NS1 function inh: 1%; Cycloheximide cs: -3; Pf growth 96h: inconclusive; SARS PLP yeast: 1%; Pf growth 48h: -15%; Shiga inhibitor: 1

Results for O=[N+]([O-])c1cccc(/C=N\N2CCN(c3ccc(Cl)cc3)CC2)c1 ?
NS1 function inh: 7%; Cycloheximide cs: -3; Pf growth 96h: 8.3µM*; SARS PLP yeast: -2%; Pf growth 48h: -6%; Shiga inhibitor: 0

Results for Cc1ccc(C(=O)CSc2nnc(C)s2)cc1 ?
NS1 function inh: 18%; Cycloheximide cs: 53*; Pf growth 96h: inconclusive; SARS PLP yeast: -31%; Pf growth 48h: 145%; Shiga inhibitor: 66*

How did Cn1c(=O)oc2cc(S(=O)(=O)N3CCC(C(=O)NCc4ccccc4Cl)CC3)ccc21 do in these assays?
NS1 function inh: 5%; Cycloheximide cs: 0; Pf growth 96h: -15%; SARS PLP yeast: 6%; Pf growth 48h: -5%; Shiga inhibitor: 9

Results for CCOC(=O)c1c(O)c2ccccc2oc1=O ?
NS1 function inh: 4%; Cycloheximide cs: -3; Pf growth 96h: 11%; SARS PLP yeast: -1%; Pf growth 48h: 5%; Shiga inhibitor: -11

How did CCCc1cc(=O)oc2cc(OCC(=O)NC3CC(C)(C)NC(C)(C)C3)ccc12 do in these assays?
NS1 function inh: -1%; Cycloheximide cs: 2; Pf growth 96h: 15%; SARS PLP yeast: 1%; Pf growth 48h: -16%; Shiga inhibitor: -5

Results for Cc1nc(C)c(C(=O)N(c2ccc(F)cc2)C(C(=O)NCC2CCCO2)c2ccccc2)s1 (stereo not drawn) ?
NS1 function inh: -4%; Cycloheximide cs: -3; Pf growth 96h: 24%; SARS PLP yeast: 1%; Pf growth 48h: 15%; Shiga inhibitor: -12

How did CCC(CC)C(=O)Nc1cccc(/C(C)=N/NC(=O)c2c(Br)cnn2C)c1 do in these assays?
NS1 function inh: -22%; Cycloheximide cs: -3; Pf growth 96h: inconclusive; SARS PLP yeast: 8%; Pf growth 48h: -9%; Shiga inhibitor: -8

How did CCOC(=O)c1ccccc1NC(=O)CSc1nnc(COc2ccccc2C)n1C do in these assays?
NS1 function inh: -13%; Cycloheximide cs: 2; Pf growth 96h: inconclusive; SARS PLP yeast: -2%; Pf growth 48h: 13µM*; Shiga inhibitor: -8

Results for O=C(CCN1CCc2ccccc21)c1ccc2c(c1)OCCO2 ?
NS1 function inh: 17%; Cycloheximide cs: 26*; Pf growth 96h: 2.1µM*; SARS PLP yeast: 0%; Pf growth 48h: 5.2µM*; Shiga inhibitor: 34

Results for COCCN(CCOC)C(=O)c1cc2sc3ccccc3c2s1 ?
NS1 function inh: -101%; Cycloheximide cs: 12; Pf growth 96h: inconclusive; SARS PLP yeast: -8%; Pf growth 48h: inconclusive; Shiga inhibitor: 68

Results for CCOC(=O)N1CCC(Nc2c(Nc3ccc(F)cc3)c(=O)c2=O)CC1 ?
NS1 function inh: -1%; Cycloheximide cs: 1; Pf growth 96h: inconclusive; SARS PLP yeast: -4%; Pf growth 48h: 10µM*; Shiga inhibitor: -6
